The results in this text go back to PubChem BioAssay (NCATS).

Records with an inconclusive call do not appear. Where a call stands in place of a potency, no number is given. The source made the active and inactive calls. The call rests on the fitted dose curve; in most records, active means well fitted curve in the direction sought with a large enough effect; inconclusive means small, poorly fitted or top-dose-only effect, or another doubt; inactive means no such curve, though single readings can be large; an effect the other way counts as inactive or inconclusive.
Potency means the concentration at half of the fitted maximal effect.

Chain of M-phase phosphoprotein 8 (Homo sapiens) (Q99549 whole entry, looked up): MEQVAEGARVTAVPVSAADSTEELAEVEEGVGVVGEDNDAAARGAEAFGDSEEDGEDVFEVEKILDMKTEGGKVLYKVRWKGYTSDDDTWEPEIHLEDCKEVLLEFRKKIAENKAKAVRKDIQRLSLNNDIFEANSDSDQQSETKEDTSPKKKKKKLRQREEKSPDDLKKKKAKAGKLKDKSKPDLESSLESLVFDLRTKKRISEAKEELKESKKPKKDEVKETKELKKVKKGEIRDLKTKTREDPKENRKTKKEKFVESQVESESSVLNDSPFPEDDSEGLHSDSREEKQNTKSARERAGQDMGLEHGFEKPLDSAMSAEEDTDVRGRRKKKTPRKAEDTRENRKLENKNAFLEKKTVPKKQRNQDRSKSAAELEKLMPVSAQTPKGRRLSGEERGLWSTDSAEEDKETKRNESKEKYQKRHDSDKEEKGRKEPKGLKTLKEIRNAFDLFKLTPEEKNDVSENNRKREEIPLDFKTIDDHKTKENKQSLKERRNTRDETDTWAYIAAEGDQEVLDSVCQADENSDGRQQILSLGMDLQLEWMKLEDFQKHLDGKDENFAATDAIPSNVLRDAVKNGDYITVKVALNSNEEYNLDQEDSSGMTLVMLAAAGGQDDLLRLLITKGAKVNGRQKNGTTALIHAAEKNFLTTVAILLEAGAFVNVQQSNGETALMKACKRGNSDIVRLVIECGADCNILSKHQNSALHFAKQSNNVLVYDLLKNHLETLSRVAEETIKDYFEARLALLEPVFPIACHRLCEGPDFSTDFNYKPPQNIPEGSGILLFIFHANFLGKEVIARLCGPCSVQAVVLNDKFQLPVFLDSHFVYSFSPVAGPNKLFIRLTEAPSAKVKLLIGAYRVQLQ
Chain of Flap endonuclease 1 (Homo sapiens) (P39748 whole entry, looked up): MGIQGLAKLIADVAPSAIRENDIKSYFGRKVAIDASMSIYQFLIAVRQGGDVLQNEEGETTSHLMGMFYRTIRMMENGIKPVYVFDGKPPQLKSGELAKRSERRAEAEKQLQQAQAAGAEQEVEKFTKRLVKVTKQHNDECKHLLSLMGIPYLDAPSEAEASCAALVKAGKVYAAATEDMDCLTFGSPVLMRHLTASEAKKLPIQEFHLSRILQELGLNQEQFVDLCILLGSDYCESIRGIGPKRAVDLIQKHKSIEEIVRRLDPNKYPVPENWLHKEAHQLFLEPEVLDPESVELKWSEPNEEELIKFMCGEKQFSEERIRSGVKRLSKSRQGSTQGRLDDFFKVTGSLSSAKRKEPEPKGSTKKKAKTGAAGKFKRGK
Chain of Chromobox protein homolog 1 (Homo sapiens) (P83916 whole entry, looked up): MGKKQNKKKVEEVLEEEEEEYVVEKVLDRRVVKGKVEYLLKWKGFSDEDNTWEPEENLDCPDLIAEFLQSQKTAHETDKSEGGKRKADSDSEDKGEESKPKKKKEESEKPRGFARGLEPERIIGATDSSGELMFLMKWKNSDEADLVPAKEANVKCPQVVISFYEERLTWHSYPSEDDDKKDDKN

The target of the first experiment is Thioredoxin reductase 1, cytoplasmic (Rattus norvegicus) (UniProt O89049). Nature of the experiment: qHTS Assay for Inhibitors of Mammalian Selenoprotein Thioredoxin Reductase 1 (TrxR1) (AID 488773). Further: nearly all actives have a fitted effect of over 40% in size. As to conditions: purified TrxR1 enzyme activity; Potency: inhibition; series mostly up to 57.1 µM. The method in brief: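 Inhibition is scored from the loss of NADPH fluorescence between first and last reads of an 8-min kinetic run. Selenite (400 uM) was the substrate, added after 15 min compound preincubation at room temperature.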
Chain of Thioredoxin reductase 1, cytoplasmic (Rattus norvegicus) (O89049 whole entry, looked up): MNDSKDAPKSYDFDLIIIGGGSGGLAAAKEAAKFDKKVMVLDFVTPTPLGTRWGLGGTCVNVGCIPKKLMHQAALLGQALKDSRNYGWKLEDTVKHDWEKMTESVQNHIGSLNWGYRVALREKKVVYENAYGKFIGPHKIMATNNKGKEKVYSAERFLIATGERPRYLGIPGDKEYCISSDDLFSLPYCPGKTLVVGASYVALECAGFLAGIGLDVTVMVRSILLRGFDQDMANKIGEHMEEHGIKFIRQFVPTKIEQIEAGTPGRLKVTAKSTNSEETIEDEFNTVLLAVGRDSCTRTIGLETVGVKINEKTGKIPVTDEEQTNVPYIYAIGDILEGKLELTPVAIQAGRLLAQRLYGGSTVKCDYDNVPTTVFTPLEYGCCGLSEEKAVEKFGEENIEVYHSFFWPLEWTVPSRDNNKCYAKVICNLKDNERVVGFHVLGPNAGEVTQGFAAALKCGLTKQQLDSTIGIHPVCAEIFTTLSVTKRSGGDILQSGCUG
Background: qHTS replaces the single test concentration by a dilution series.
Consider `CC(C)NCC(O)c1ccc(NS(C)(=O)=O)cc1` (configuration not stated), for which the Potency entry was “inactive”.
Same read-out and setting: the result for `COc1cc2nc(N3CCCN(C)CC3)nc(NC3CCN(Cc4ccccc4)CC3)c2cc1OC` reads “inactive”; that for `Cc1ccc(S(=O)(=O)N[C@@H](Cc2ccccc2)C(=O)CCl)cc1`, 21.2 µM (active); that for `N[C@@H](Cc1ccc(O)c(O)c1)C(=O)O`, 29.9 µM (active).
Still for that read-out and setting: then `CCCCS(=N)(=O)CCC(N)C(=O)O` (configuration not stated), with “inactive”; and `CCN(CC)CCn1c(=O)c(Cc2ccc(OC)cc2)nc2ccccc21`, with “inactive”; and `Nc1nc(N)c2nc(CNc3ccc(C(=O)NC(CCC(=O)O)C(=O)O)cc3)cnc2n1` (configuration not stated), with “inactive”.
As for `CC1=C(C(=O)O)N2C(=O)[C@@H](NC(=O)C(N)c3ccccc3)[C@H]2SC1` (some centres not stated), the Potency result was “inactive”.
On the same count and under the same terms, then `CCN1CCCC1CNC(=O)c1cc(S(N)(=O)=O)ccc1OC` (configuration not stated), with “inactive”.
The same measure, in the same setting: then `O=C(O)C1CCCN(CCC=C(c2ccccc2)c2ccccc2)C1` (configuration not stated), with “inactive”; and `NC(=O)c1cccc(N)c1`, with “inactive”.
The same measure, in the same setting: the result for `CC1CC2C3CCC4=CC(=O)C=C[C@]4(C)[C@@]3(F)[C@@H](O)C[C@]2(C)[C@@]1(O)C(=O)CO` (some centres not stated) reads “inactive”; that for `NC(=O)c1ccc2[nH]ccc2c1`, “inactive”.
Consider `COc1cc2ncnc(Nc3cccc(Cl)c3)c2cc1OC`, for which the Potency result is “inactive”.
Consider `CC(=O)[C@H]1CC[C@H]2[C@@H]3CCC4=CC(=O)CC[C@]4(C)[C@H]3CC[C@]12C`, for which the Potency result was “inactive”.
On to `CCN(CC)CC#CCOC(=O)C(O)(c1ccccc1)C1CCCCC1` (configuration not stated), for which the Potency entry is “inactive”.

For the next experiment, the target named is Flap endonuclease 1 (Homo sapiens) (UniProt P39748). Nature of the experiment: qHTS Validation Assay for the Inhibitors of Human Flap endonuclease 1 (FEN1) (AID 488816). As to conditions: FEN1 nuclease activity, fluorogenic DNA substrate; series mostly up to 57.1 µM. Summed up:
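Enzyme reagent 10 nM; cpds pinned; 15 min RT preinc.; substrate 50 nM final; reads t=0 and 15 min; no-enzyme buffer wells as neg. control; normalized data, 4-parameter Hill fit.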
Regarding `CC(C)NCC(O)c1ccc(NS(C)(=O)=O)cc1` (configuration not stated), the Potency result was “inactive”.
On the same count and under the same terms, then `Cc1ccc(S(=O)(=O)N[C@@H](Cc2ccccc2)C(=O)CCl)cc1`, with “inactive”; and `N[C@@H](Cc1ccc(O)c(O)c1)C(=O)O`, with 3.77 µM (active).
The same measure, in the same setting: then `CCCCS(=N)(=O)CCC(N)C(=O)O` (configuration not stated), with “inactive”; and `OCc1ccc(-c2nn(Cc3ccccc3)c3ccccc23)o1`, with “inactive”.
Same read-out and setting: the result for `Nc1nc(N)c2nc(CNc3ccc(C(=O)NC(CCC(=O)O)C(=O)O)cc3)cnc2n1` (configuration not stated) reads “inactive”; that for `CC1=C(C(=O)O)N2C(=O)[C@@H](NC(=O)C(N)c3ccccc3)[C@H]2SC1` (some centres not stated), “inactive”.
Take `CCN1CCCC1CNC(=O)c1cc(S(N)(=O)=O)ccc1OC` (configuration not stated): the Potency entry is “inactive”.
As to `O=C(O)C1CCCN(CCC=C(c2ccccc2)c2ccccc2)C1` (configuration not stated), the Potency entry is “inactive”.
The same measure, in the same setting: then `NC(=O)c1cccc(N)c1`, with “inactive”.
Consider `CC1CC2C3CCC4=CC(=O)C=C[C@]4(C)[C@@]3(F)[C@@H](O)C[C@]2(C)[C@@]1(O)C(=O)CO` (some centres not stated), for which the Potency entry is “inactive”.
In the case of `NC(=O)c1ccc2[nH]ccc2c1`, the Potency entry was “inactive”.
Same read-out and setting: the result for `COc1cc2ncnc(Nc3cccc(Cl)c3)c2cc1OC` reads “inactive”; that for `CC(=O)[C@H]1CC[C@H]2[C@@H]3CCC4=CC(=O)CC[C@]4(C)[C@H]3CC[C@]12C`, “inactive”; that for `CCN(CC)CC#CCOC(=O)C(O)(c1ccccc1)C1CCCCC1` (configuration not stated), “inactive”.

The target of the next experiment is M-phase phosphoprotein 8 (Homo sapiens) (UniProt Q99549). Nature of the experiment: qHTS Validation Assay for Inhibitors for MPP8 Chromodomain Interactions with Methylated Histone Tails (AID 488949). Further: nearly all actives have a fitted effect of over 55% in size. As to conditions: AlphaScreen MPP8 binding to H3K9me3 peptide; series mostly up to 57.1 µM. The method in brief:
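Chemiluminescent proximity assay: histidine-tag capture via nickel acceptor beads, biotin peptide via streptavidin donor beads. Protein and peptide each at 50 nM, pH 7.4, with 30 min incubations at room temperature for complex formation, compound exposure and bead binding.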
Turning to `CC(C)NCC(O)c1ccc(NS(C)(=O)=O)cc1` (configuration not stated), the Potency result is “inactive”.
Same read-out and setting: then `COc1cc2nc(N3CCCN(C)CC3)nc(NC3CCN(Cc4ccccc4)CC3)c2cc1OC`, with “inactive”; and `Cc1ccc(S(=O)(=O)N[C@@H](Cc2ccccc2)C(=O)CCl)cc1`, with “inactive”.
The same measure, in the same setting: then `N[C@@H](Cc1ccc(O)c(O)c1)C(=O)O`, with 7.52 µM (active).
Still for that read-out and setting: then `CCCCS(=N)(=O)CCC(N)C(=O)O` (configuration not stated), with “inactive”.
Take `CCN(CC)CCn1c(=O)c(Cc2ccc(OC)cc2)nc2ccccc21`: the Potency entry is “inactive”.
The same measure, in the same setting: the result for `OCc1ccc(-c2nn(Cc3ccccc3)c3ccccc23)o1` reads 25.1 µM (active); that for `CCN1CCCC1CNC(=O)c1cc(S(N)(=O)=O)ccc1OC` (configuration not stated), “inactive”.
As to `O=C(O)C1CCCN(CCC=C(c2ccccc2)c2ccccc2)C1` (configuration not stated), the Potency result was “inactive”.
As for `NC(=O)c1cccc(N)c1`, the Potency entry is “inactive”.
On the same count and under the same terms, the result for `CC1CC2C3CCC4=CC(=O)C=C[C@]4(C)[C@@]3(F)[C@@H](O)C[C@]2(C)[C@@]1(O)C(=O)CO` (some centres not stated) reads “inactive”; that for `NC(=O)c1ccc2[nH]ccc2c1`, “inactive”.
The same measure, in the same setting: the result for `COc1cc2ncnc(Nc3cccc(Cl)c3)c2cc1OC` reads “inactive”.
On the same count and under the same terms, then `CC(=O)[C@H]1CC[C@H]2[C@@H]3CCC4=CC(=O)CC[C@]4(C)[C@H]3CC[C@]12C`, with “inactive”; and `CC(C)(C)NC(=O)[C@H]1CC[C@H]2[C@@H]3CC[C@H]4NC(=O)C=C[C@]4(C)[C@H]3CC[C@]12C`, with “inactive”; and `CCN(CC)CC#CCOC(=O)C(O)(c1ccccc1)C1CCCCC1` (configuration not stated), with “inactive”.

The target of another experiment is Chromobox protein homolog 1 (Homo sapiens) (UniProt P83916). The experiment in a line: qHTS Validation Assay for Inhibitors of HP1-beta Chromodomain Interactions with Methylated Histone Tails (AID 488953). Further: nearly all actives have a fitted effect of over 50% in size. As to conditions: HP1-beta chromodomain / methylated histone peptide binding assay; series mostly up to 114 µM. Summed up:
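Disruption of preformed HP1-beta:H3K9me3 peptide complexes (both 50 nM, PBS pH 7.4 with 0.01% Tween-20) is measured by AlphaScreen after 30 min compound exposure at room temperature, using streptavidin donor and nickel chelate acceptor beads at 10 ug/mL final.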
`CC(C)NCC(O)c1ccc(NS(C)(=O)=O)cc1` (configuration not stated): the Potency entry is “inactive”.
Turning to `Cc1ccc(S(=O)(=O)N[C@@H](Cc2ccccc2)C(=O)CCl)cc1`, the Potency result is “inactive”.
Turning to `N[C@@H](Cc1ccc(O)c(O)c1)C(=O)O`, the Potency was 31.6 µM (active).
Same read-out and setting: then `CCCCS(=N)(=O)CCC(N)C(=O)O` (configuration not stated), with “inactive”.
On the same count and under the same terms, then `CCN(CC)CCn1c(=O)c(Cc2ccc(OC)cc2)nc2ccccc21`, with “inactive”; and `OCc1ccc(-c2nn(Cc3ccccc3)c3ccccc23)o1`, with 39.8 µM (active).
Same read-out and setting: then `CC1=C(C(=O)O)N2C(=O)[C@@H](NC(=O)C(N)c3ccccc3)[C@H]2SC1` (some centres not stated), with “inactive”.
In the case of `CCN1CCCC1CNC(=O)c1cc(S(N)(=O)=O)ccc1OC` (configuration not stated), the Potency result is “inactive”.
Same read-out and setting: then `O=C(O)C1CCCN(CCC=C(c2ccccc2)c2ccccc2)C1` (configuration not stated), with “inactive”.
Turning to `NC(=O)c1cccc(N)c1`, the Potency entry was “inactive”.
Still for that read-out and setting: the result for `CC1CC2C3CCC4=CC(=O)C=C[C@]4(C)[C@@]3(F)[C@@H](O)C[C@]2(C)[C@@]1(O)C(=O)CO` (some centres not stated) reads “inactive”; that for `NC(=O)c1ccc2[nH]ccc2c1`, “inactive”.
As to `COc1cc2ncnc(Nc3cccc(Cl)c3)c2cc1OC`, the Potency entry was “inactive”.
On the same count and under the same terms, the result for `CC(=O)[C@H]1CC[C@H]2[C@@H]3CCC4=CC(=O)CC[C@]4(C)[C@H]3CC[C@]12C` reads “inactive”; that for `CCN(CC)CC#CCOC(=O)C(O)(c1ccccc1)C1CCCCC1` (configuration not stated), “inactive”.
